Results filed as inconclusive are left out. Calls of active or inactive are those of the source. Unless noted, calls come from the whole dose curve; as a rule, active = well fitted curve in either direction with a large enough effect (not every such curve was filed as active); inconclusive = small, poorly fitted or top-dose-only effect, or another doubt; inactive = flat fitted curve, though single readings scatter.
Experiments:
[1] = biological target: Cytochrome P450 2D6 (Homo sapiens) (UniProt P10635); assay: qHTS Assay for Inhibitors and Substrates of Cytochrome P450 2D6 (AID 891; active = well fitted curve in the direction sought with a large enough effect; an effect the other way counts as inactive or inconclusive; note: nearly all actives have a fitted effect of over 60% in size; note: potency is the fitted concentration of half-maximal effect;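 for activity change, negative = inhibition: luciferin methyl ether substrate demethylated by CYP2D6 with NADPH regeneration; % is set by controls: 0 for no effect and ±100 for the full control effect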)
Cytochrome P450 2D6 (Homo sapiens), sequence (P10635 whole entry, looked up): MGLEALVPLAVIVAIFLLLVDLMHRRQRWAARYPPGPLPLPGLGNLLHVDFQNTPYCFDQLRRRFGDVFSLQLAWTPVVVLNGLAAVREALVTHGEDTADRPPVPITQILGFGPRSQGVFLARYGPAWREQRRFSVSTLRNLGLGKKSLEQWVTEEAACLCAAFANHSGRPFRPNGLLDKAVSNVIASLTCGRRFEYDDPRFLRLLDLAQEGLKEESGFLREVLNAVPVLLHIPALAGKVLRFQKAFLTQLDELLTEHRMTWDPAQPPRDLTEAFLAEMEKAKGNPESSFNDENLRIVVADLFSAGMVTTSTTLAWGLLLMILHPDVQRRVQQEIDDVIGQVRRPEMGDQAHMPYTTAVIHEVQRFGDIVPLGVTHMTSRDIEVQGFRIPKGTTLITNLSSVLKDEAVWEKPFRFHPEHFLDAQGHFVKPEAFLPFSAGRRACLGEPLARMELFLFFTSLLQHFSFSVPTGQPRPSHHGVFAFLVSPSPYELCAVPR
How it was run: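 Human CYP2D6 (5 nM) with 30 uM Luciferin-ME EGE (at Km) in 100 mM KPO4, compound preincubated 10 min, then NADPH regeneration system for 60 min at room temperature. Luciferin read by luminescence; normalized to 1.43 uM quinidine.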

[2] = biological target: Cytochrome P450 2C19 (Homo sapiens) (UniProt P33261); assay: qHTS Assay for Inhibitors and Substrates of Cytochrome P450 2C19 (AID 899; active = well fitted curve in the direction sought with a large enough effect; an effect the other way counts as inactive or inconclusive; note: % is set by controls: 0 for no effect and ±100 for the full control effect; nearly all actives have a fitted effect of over 60% in size)
Cytochrome P450 2C19 (Homo sapiens), sequence (P33261 whole entry, looked up): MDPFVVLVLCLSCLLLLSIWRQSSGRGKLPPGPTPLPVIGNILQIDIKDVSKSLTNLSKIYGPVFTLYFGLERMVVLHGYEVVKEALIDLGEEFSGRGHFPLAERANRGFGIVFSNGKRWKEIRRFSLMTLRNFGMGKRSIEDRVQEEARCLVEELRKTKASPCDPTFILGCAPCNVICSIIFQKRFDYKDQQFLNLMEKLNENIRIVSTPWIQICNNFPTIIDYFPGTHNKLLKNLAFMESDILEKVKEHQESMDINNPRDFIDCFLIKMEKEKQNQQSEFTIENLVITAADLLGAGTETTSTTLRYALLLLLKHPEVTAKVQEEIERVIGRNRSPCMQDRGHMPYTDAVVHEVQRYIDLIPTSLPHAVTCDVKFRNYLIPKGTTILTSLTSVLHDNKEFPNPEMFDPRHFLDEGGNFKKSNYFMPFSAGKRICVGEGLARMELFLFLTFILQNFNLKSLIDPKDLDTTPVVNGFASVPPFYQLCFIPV
How it was run: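 In 50mM KPO4, the reaction held 5nM enzyme and KM-level (10uM) Luciferin-H EGE; it ran 60 min at 37C after NADPH regeneration and a 10 min compound preincubation. Luminescence values were scaled to 57uM ketoconazole as complete inhibition.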

[3] = biological target: Pyruvate kinase PKM (Homo sapiens) (UniProt P14618); assay: qHTS Assay for Inhibitors of Human Muscle Pyruvate Kinase (AID 958; active = well fitted curve in the direction sought with a large enough effect; an effect the other way counts as inactive or inconclusive)
Pyruvate kinase PKM (Homo sapiens), sequence (P14618 whole entry, looked up): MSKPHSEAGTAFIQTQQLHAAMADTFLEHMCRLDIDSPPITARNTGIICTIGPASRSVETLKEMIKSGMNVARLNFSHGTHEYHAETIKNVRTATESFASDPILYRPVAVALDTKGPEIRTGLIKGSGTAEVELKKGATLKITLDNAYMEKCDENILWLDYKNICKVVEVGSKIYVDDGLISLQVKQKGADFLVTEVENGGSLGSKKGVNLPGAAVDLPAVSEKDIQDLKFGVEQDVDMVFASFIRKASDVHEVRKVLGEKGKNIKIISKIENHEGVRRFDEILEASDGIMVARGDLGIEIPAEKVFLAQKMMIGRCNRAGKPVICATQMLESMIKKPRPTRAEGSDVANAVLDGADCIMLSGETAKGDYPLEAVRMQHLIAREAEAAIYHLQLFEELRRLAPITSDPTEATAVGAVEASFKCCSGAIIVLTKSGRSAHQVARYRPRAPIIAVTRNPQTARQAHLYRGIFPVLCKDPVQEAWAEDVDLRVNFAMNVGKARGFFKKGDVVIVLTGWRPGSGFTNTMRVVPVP
How it was run: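 Compound pinned into substrate mix (0.5 mM PEP, 0.1 mM ADP), then 0.1 nM PKM2 added; 1 h, RT. Stop/detection luciferase reagent added, luminescence read. Normalized to no-inhibition and no-enzyme or reference-inhibitor controls.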

[4] = biological target: Pyruvate kinase (Leishmania mexicana) (UniProt Q27686); assay: qHTS Validation Assay for Activators of Leishmania Mexicana Pyruvate Kinase (AID 959; active = well fitted curve in the direction sought with a large enough effect; an effect the other way counts as inactive or inconclusive)
Pyruvate kinase (Leishmania mexicana), sequence (Q27686 2-499 E452W): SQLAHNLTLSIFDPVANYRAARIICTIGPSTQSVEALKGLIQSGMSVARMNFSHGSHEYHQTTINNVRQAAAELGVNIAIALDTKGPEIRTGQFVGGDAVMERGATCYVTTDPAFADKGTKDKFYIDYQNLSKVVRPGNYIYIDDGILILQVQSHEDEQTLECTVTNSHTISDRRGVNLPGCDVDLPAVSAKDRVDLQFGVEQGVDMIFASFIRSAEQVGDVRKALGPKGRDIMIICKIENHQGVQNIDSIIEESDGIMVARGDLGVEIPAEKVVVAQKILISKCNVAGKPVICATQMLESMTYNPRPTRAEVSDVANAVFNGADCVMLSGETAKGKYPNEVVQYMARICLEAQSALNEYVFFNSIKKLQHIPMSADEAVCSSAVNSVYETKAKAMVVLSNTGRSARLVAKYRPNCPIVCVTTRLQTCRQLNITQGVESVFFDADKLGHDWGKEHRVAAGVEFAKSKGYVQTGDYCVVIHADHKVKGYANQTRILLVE
How it was run: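 The enzyme is a highly purified E451W mutant of LmPYK used at 0.2 nM. It converts 0.5 mM PEP and 0.1 mM ADP over 1 h at room temperature; product ATP is quantified by luciferase luminescence relative to DMSO controls.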

[5] = AP1 Signaling Pathway (AID 357); details: ME-180 AP-1-bla reporter, EGF-induced, beta-lactamase ratio, 5 h; at 17.2 µM (top of the series) unless noted; note: % is set by controls: 0 for no effect and ±100 for the full control effect
How it was run: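 Titration-series screen for positive or negative modulators of EC50 EGF-induced signaling in ME-180 cells carrying an AP-1-driven beta-lactamase reporter. After 5 hours at 37 degrees Celsius, CCF4 460nm/530nm emission ratio gave %Activity; AC50 values derived.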

[6] = NFAT Signaling Pathway (AID 444); details: Jurkat NFAT-bla M1, carbachol, beta-lactamase ratio, 5 h; at 17.2 µM (top of the series) unless noted;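 note: carbachol stimulus at about its EC50 of 1 µM final; % is set by controls: 0 for no effect and ±100 for the full control effect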
How it was run: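 Jurkat cells carrying an NFAT-driven β-lactamase reporter and co-transfected muscarinic M1 receptor were treated with compound plus carbachol (1 uM final, an EC50 level) for 5 h at 37 °C. CCF4 loading followed for 1 h at RT; 460/530 nm ratio gave %activity.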

[7] = Stat Signaling Pathway (AID 446);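 note: ME-180 cervical cancer cells given 40 pM IL-6 alongside compound; SIE-controlled beta-lactamase reporter measured as 460/530 nm FRET emission ratio; % is set by controls: 0 for no effect and ±100 for the full control effect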
How it was run: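 Reporter line: ME-180 cervical carcinoma, SIE-beta-lactamase. Treatment: compound with 40 pM IL-6, 5 hrs, 37 C, in low-serum OPTI-MEM with 10 mM HEPES pH 7.3. Detection: 460/530 nm fluorescence.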

[8] = biological target: Glucocorticoid receptor (Homo sapiens) (UniProt P04150); assay: GR-GFP Redistribution (AID 450;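 active = compounds whose dose series gives a full or clear partial fitted curve of increased nuclear translocation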; note: potency is the fitted concentration of half-maximal effect); details: U2OS GR-GFP nuclear translocation, laser cytometry, 2 h
Glucocorticoid receptor (Homo sapiens), sequence (P04150 whole entry, looked up): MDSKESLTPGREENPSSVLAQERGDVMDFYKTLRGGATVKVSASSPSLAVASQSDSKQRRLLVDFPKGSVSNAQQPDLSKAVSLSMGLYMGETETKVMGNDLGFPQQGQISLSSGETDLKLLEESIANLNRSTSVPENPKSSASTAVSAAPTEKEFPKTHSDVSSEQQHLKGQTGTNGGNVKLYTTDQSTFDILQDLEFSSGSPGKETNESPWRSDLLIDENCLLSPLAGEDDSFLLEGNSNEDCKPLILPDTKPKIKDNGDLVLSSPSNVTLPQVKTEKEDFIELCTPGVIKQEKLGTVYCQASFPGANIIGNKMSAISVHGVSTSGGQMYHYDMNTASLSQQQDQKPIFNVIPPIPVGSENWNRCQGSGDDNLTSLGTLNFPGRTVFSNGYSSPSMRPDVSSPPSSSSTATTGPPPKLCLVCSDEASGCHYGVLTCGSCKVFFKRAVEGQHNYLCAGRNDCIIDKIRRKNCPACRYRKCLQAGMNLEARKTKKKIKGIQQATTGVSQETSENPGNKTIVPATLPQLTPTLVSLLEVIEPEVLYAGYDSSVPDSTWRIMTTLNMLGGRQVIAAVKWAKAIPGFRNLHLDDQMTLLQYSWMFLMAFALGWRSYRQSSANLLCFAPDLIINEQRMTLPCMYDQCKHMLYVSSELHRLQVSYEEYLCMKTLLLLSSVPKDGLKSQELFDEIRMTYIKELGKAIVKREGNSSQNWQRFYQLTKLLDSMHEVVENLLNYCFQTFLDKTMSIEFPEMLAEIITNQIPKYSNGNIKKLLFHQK

C[C@@]12CC[C@H]3[C@@H](CCC4=CC(=O)CC[C@]43C)[C@H]1CCC2=O
inactive: Potency [1] | Potency [2]

C[C@H](N[C@@H](C)CCc1ccccc1)[C@H](O)c1ccc(O)cc1
active: Potency [1] 2 µM

NC(N)=Nc1ccc2[nH]c3c(c2c1)C[C@]1(O)[C@@H]2Cc4ccc(O)c5c4[C@]1(CCN2CC1CC1)[C@H]3O5
inactive: outcome [4]
active: Potency [3] 10 µM

C=CCN1CCc2cccc3c2[C@@H]1Cc1ccc(O)c(O)c1-3
inactive: Potency [3]

CCCCSP1(=S)NCCCN1
inactive: activity change, negative = inhibition [5] -7.63% | activity change, negative = inhibition [6] -2.25% | outcome [7] | Potency [8] > 20.6 µM

c1ccc(Cn2ccnc2)cc1
inactive: activity change, negative = inhibition [5] 3.97% | activity change, negative = inhibition [6] -0.8% | outcome [7] | Potency [8] > 20.6 µM

CC(C)(C)OC(=O)c1c(N)n(Cc2ccco2)c2nc3ccccc3nc12
inactive: activity change, negative = inhibition [5] -26.4% | activity change, negative = inhibition [6] 5.75% | outcome [7] | Potency [8] > 20.6 µM

CCCCCCn1c(O)c(C=NCCN2CCCCC2)c(=O)[nH]c1=O
inactive: activity change, negative = inhibition [5] 10.2% | activity change, negative = inhibition [6] 4.87% | outcome [7] | Potency [8] > 20.6 µM

CCOc1ccc(Cc2c(O)[nH]c(=O)[nH]c2=O)cc1
inactive: activity change, negative = inhibition [5] -3.54% | activity change, negative = inhibition [6] 3.49% | outcome [7] | Potency [8] > 20.6 µM

CN1CCc2c(c(N3CCCCC3)nc3n[nH]c(N)c23)C1
inactive: activity change, negative = inhibition [5] -3.37% | activity change, negative = inhibition [6] -4.59% | outcome [7] | Potency [8] > 20.6 µM

C=CCC1(CN2CCCCCC2=O)C(=O)NC(=O)NC1=O
inactive: activity change, negative = inhibition [5] 1.22% | activity change, negative = inhibition [6] 2.02% | outcome [7] | Potency [8] > 20.6 µM

C=CCOC(=O)C1=C(C)OC(N)=C(C#N)C12C(=O)N(CN1CCOCC1)c1ccccc12 (stereo unspecified)
inactive: activity change, negative = inhibition [5] 2.42% | activity change, negative = inhibition [6] -2.25% | outcome [7] | Potency [8] > 20.6 µM

CC(=O)OC1(c2ccc(C)cc2)CN2CCC1c1ccccc12 (stereo unspecified)
inactive: activity change, negative = inhibition [5] 7.68% | activity change, negative = inhibition [6] -10.3% | outcome [7] | Potency [8] > 20.6 µM

O=c1[nH]c(=O)n(-c2cccc3ccccc23)c(O)c1C=NCCCn1ccnc1
inactive: activity change, negative = inhibition [5] 14.5% | activity change, negative = inhibition [6] -7.5% | outcome [7] | Potency [8] > 20.6 µM

COc1ccc(C(=O)CN2CCOCC2)cc1F
inactive: activity change, negative = inhibition [5] 1.47% | activity change, negative = inhibition [6] 3.56% | outcome [7] | Potency [8] > 20.6 µM

CCCC12CN3CN(C1)CC(CCC)(C3)C2O (stereo unspecified)
inactive: activity change, negative = inhibition [5] 21.7% | activity change, negative = inhibition [6] -5.01% | outcome [7] | Potency [8] > 20.6 µM

CC1=NOC2(C)Nc3ncnn3C(c3ccccc3)C12 (stereo unspecified)
inactive: activity change, negative = inhibition [5] 20.5% | activity change, negative = inhibition [6] -2.94% | outcome [7] | Potency [8] > 20.6 µM

COc1ccc(-n2c(SC)nc3ccccc3c2=O)cc1
inactive: activity change, negative = inhibition [5] 0.0474% | activity change, negative = inhibition [6] 12.3% | outcome [7] | Potency [8] > 20.6 µM

CN(C)CCOC(=O)c1cn(Cc2ccccc2)c2ccccc12
inactive: activity change, negative = inhibition [5] 16% | activity change, negative = inhibition [6] -13.6% | outcome [7] | Potency [8] > 20.6 µM

Reference: PubChem BioAssay (NCATS)
